Assay results reported in article PMC5700166.
Positions count from the first letter of the chain named.

How the values were obtained:
Assay in all cases: protein-binding microarray (PBM); PBM: ~300 nM protein, 6 mM HEPES pH 7.8, 80 mM KCl, 0.5 mM EDTA, 0.5 mM EGTA, 6% glycerol, 35 ng/ul poly-dIdC, 1% milk, 1 h, room temperature; Ap Aiptasia and Nv Nematostella (sea anemones) / Co Capsaspora / Aq Amphimedon (sponge) / Dm Drosophila / Hu human; RHD is the Rel homology domain; high values mean tight binding
Conditions in all cases: dsDNA, one strand shown
GST-Ap-NF-kB RHD = target: T1, GST-Ap-NF-kB RHD (Exaiptasia pallida (Aiptasia), UniProt A0A913YAJ5 2-422)
T1 sequence: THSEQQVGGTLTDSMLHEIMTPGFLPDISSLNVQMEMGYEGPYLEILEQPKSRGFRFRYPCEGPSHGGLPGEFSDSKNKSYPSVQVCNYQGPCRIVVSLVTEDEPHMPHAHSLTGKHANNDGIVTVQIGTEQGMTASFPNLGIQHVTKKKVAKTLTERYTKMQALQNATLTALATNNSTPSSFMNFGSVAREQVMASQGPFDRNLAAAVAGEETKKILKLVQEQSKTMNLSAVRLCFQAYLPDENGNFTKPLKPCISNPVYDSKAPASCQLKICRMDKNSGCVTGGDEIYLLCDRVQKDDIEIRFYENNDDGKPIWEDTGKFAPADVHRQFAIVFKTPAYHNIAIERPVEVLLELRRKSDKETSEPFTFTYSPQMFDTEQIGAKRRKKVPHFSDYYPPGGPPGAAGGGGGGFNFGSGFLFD

[1] = target: T2, GST-Nv-NF-kB (Cys allele) (Nematostella vectensis, UniProt E5G601 2-411)
T2 sequence: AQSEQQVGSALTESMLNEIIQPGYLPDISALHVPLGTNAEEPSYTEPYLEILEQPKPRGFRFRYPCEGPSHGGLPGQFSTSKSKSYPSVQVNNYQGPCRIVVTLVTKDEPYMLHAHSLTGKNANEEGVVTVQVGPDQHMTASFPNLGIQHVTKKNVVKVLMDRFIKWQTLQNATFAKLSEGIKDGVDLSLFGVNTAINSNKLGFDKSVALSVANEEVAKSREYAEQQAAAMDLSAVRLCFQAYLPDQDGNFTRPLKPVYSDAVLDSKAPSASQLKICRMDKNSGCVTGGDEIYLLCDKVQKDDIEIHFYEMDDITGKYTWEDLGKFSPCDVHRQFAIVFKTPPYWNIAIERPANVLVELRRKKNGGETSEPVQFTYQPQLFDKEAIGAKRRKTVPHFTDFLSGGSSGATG

[2] = target: T3, GST-Nv-NF-kB (Ser allele) (Nematostella vectensis, UniProt A7UNT2 2-411)
T3 sequence: T2 sequence with Q21R, C66S, S207N, E215Q, V217A, E225K, A268E, D399E

GST-Dm-Relish = target: T4, GST-Dm-Relish (Drosophila melanogaster, UniProt Q94527 99-473)
T4 sequence: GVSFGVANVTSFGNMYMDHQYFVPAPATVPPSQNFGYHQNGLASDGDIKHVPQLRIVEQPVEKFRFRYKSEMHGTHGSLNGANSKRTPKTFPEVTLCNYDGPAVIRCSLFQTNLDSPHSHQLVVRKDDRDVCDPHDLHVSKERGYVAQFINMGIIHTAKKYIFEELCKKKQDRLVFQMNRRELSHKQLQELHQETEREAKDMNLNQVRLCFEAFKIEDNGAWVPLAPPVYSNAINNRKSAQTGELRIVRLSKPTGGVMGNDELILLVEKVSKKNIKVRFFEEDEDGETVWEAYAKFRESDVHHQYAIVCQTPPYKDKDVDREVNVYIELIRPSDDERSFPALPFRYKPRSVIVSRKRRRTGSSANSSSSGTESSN

GST-Aq-NF-kB = target: T5, GST-Aq-NF-kB (Amphimedon queenslandica, UniProt A9Y5G7 2-389)
T5 sequence: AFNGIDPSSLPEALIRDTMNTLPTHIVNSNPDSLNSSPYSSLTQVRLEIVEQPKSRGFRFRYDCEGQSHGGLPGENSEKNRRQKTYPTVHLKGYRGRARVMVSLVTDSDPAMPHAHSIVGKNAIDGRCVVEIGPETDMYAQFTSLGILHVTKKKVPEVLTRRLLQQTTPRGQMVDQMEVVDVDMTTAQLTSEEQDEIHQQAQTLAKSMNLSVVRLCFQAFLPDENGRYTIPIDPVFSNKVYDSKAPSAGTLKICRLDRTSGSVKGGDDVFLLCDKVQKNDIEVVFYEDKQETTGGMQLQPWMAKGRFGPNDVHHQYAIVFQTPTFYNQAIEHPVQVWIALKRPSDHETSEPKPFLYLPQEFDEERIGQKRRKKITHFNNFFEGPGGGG

GST-Hu-p50 = GST-Hu-p50 (Homo sapiens, UniProt P19838 7-356)
Sequence of GST-Hu-p50 (P19838 7-356): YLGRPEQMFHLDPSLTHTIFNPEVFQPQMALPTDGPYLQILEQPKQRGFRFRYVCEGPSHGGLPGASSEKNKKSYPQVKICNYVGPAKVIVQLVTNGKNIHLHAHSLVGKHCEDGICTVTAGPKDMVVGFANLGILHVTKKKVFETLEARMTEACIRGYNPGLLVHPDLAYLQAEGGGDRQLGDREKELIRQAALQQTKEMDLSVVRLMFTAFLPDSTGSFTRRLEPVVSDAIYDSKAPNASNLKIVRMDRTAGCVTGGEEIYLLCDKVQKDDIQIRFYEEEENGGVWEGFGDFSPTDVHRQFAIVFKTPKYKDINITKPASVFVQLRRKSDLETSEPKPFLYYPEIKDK

GST-Co-NF-kB = target: T6, GST-Co-NF-kB (Capsaspora owczarzaki, UniProt F1ARL5 200-546)
T6 sequence: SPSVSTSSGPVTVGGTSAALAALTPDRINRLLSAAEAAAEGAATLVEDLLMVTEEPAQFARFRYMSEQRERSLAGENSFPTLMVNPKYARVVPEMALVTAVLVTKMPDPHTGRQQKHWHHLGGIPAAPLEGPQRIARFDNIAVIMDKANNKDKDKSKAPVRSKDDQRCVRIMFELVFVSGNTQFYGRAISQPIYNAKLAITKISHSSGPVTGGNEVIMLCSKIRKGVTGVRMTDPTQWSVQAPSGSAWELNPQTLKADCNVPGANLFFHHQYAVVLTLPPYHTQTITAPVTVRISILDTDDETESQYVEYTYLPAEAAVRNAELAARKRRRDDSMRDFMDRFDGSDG

| Sequence | binding signal (GST-Ap-NF-kB RHD) | binding signal [1] | binding signal [2] | binding signal (GST-Dm-Relish) | binding signal (GST-Aq-NF-kB) | binding signal (GST-Hu-p50) | binding signal (GST-Co-NF-kB) |
| --- | --- | --- | --- | --- | --- | --- | --- |
| CCGATTAACATCAGGGGCTTCACTGATGTTAATCGGGTCTTGATTCGCTTGACGCTGCTG | 3.16 z-score | 3.35 z-score | 2.69 z-score | 7.68 z-score | 4.89 z-score | 4.01 z-score |  |
| CCGATTAACATCAGGAGAGTCCCTGATGTTAATCGGGTCTTGATTCGCTTGACGCTGCTG | 4.86 z-score | 5.29 z-score | 3.96 z-score | 3.65 z-score | 7.1 z-score | 3.89 z-score |  |
| CCGATTAACATCAGGAAAGTCCCTGATGTTAATCGGGTCTTGATTCGCTTGACGCTGCTG | 7.69 z-score | 10.6 z-score | 8.2 z-score | 8.43 z-score | 9.81 z-score | 7.09 z-score |  |
| CCGATTAACATCAAAAAGCCCCTTGATGTTAATCGGGTCTTGATTCGCTTGACGCTGCTG | 7.33 z-score | 9.57 z-score | 7.49 z-score | 8.7 z-score | 7.9 z-score | 6.72 z-score |  |
| CCGATTAACATCAGGCAAGCCCCTGATGTTAATCGGGTCTTGATTCGCTTGACGCTGCTG | 2.62 z-score | 2.83 z-score | 1.38 z-score | 2.46 z-score | 5.11 z-score | 3.36 z-score |  |
| CCGATTAACATCAGGAAACCACCTGATGTTAATCGGGTCTTGATTCGCTTGACGCTGCTG | 4.41 z-score | 4.04 z-score | 3.92 z-score | 7.57 z-score | 6.62 z-score | 6.09 z-score |  |
| CCGATTAACATCAGGAAGTACCCTGATGTTAATCGGGTCTTGATTCGCTTGACGCTGCTG | 3.65 z-score | 3.73 z-score | 3.95 z-score | 6.69 z-score | 6.15 z-score | 3.47 z-score |  |
| CCGATTAACATCAAGGTGTTTCCTGATGTTAATCGGGTCTTGATTCGCTTGACGCTGCTG | 1.56 z-score | 1.48 z-score | 1.39 z-score | 1.91 z-score | 2.48 z-score | 3.43 z-score |  |
| CCGATTAACATCAGGATAGTCCCTGATGTTAATCGGGTCTTGATTCGCTTGACGCTGCTG | 5.8 z-score | 5.23 z-score | 4.11 z-score | 2.84 z-score | 6.61 z-score | 4.05 z-score |  |
| CCGATTAACATCAGGCATCCCCCTGATGTTAATCGGGTCTTGATTCGCTTGACGCTGCTG | 6.28 z-score | 5.13 z-score |  | 6.22 z-score | 6.35 z-score | 5.3 z-score | 3.74 z-score |
| CCGATTAACATCAGGAAATTACCTGATGTTAATCGGGTCTTGATTCGCTTGACGCTGCTG | 1.96 z-score | 4.03 z-score | 5.26 z-score | 4.76 z-score | 5.23 z-score | 3.82 z-score |  |
| CCGATTAACATCAAGAGTCCCCCTGATGTTAATCGGGTCTTGATTCGCTTGACGCTGCTG | 7.54 z-score | 5.23 z-score |  | 5.74 z-score | 5.26 z-score | 5.46 z-score | 5.05 z-score |
| CCGATTAACATCAAAAAACCCCGTGATGTTAATCGGGTCTTGATTCGCTTGACGCTGCTG | 7.4 z-score | 7.45 z-score |  | 8.97 z-score | 7.03 z-score | 6.45 z-score | 3.92 z-score |
| CCGATTAACATCACGCATCCCCCTGATGTTAATCGGGTCTTGATTCGCTTGACGCTGCTG | 6.1 z-score | 4.9 z-score |  | 3.44 z-score | 4.33 z-score | 5.14 z-score | 4.65 z-score |
| CCGATTAACATCACGGTAATTCCTGATGTTAATCGGGTCTTGATTCGCTTGACGCTGCTG | 1.42 z-score | 2.05 z-score | 2.65 z-score | 5.3 z-score | 4.04 z-score | 1.7 z-score |  |
| CCGATTAACATCAGGGGGGTTACTGATGTTAATCGGGTCTTGATTCGCTTGACGCTGCTG | 7.07 z-score | 4.42 z-score |  | 8 z-score | 5.46 z-score | 5.29 z-score | 4.24 z-score |
| CCGATTAACATCAGGGACATCCCTGATGTTAATCGGGTCTTGATTCGCTTGACGCTGCTG | 5.51 z-score | 6.99 z-score | 4.22 z-score | 7.71 z-score | 7.32 z-score | 3.84 z-score |  |
| CCGATTAACATCAGGGGATATAATGATGTTAATCGGGTCTTGATTCGCTTGACGCTGCTG | 5.05 z-score | 4.66 z-score |  | 3.82 z-score | 3.39 z-score | 4.28 z-score | 4.01 z-score |
| CCGATTAACATCAGGAAGGTCCCTGATGTTAATCGGGTCTTGATTCGCTTGACGCTGCTG | 3.51 z-score | 2.97 z-score | 1.09 z-score | 1.64 z-score | 5.37 z-score | 2.52 z-score |  |
| CCGATTAACATCAGGGATACACCTGATGTTAATCGGGTCTTGATTCGCTTGACGCTGCTG | 2.29 z-score | 1.83 z-score |  | 2.76 z-score | 3.45 z-score | 2.49 z-score | 1.56 z-score |
| CCGATTAACATCAGAGTATCCCCTGATGTTAATCGGGTCTTGATTCGCTTGACGCTGCTG | 5.9 z-score | 4.9 z-score |  | 3.14 z-score | 3.98 z-score | 4.2 z-score | 4.05 z-score |
| CCGATTAACATCAAAAAAGTACCTGATGTTAATCGGGTCTTGATTCGCTTGACGCTGCTG | 4.63 z-score | 7.84 z-score | 11.4 z-score | 9.37 z-score | 5.47 z-score | 5.8 z-score |  |
| CCGATTAACATCAGAAACTCCCATGATGTTAATCGGGTCTTGATTCGCTTGACGCTGCTG | 3.34 z-score | 3.45 z-score | 2.93 z-score | 3.38 z-score | 3.7 z-score | 2.9 z-score |  |
| CCGATTAACATCACTAATCCCCCTGATGTTAATCGGGTCTTGATTCGCTTGACGCTGCTG | 6.44 z-score | 5.78 z-score |  | 5.13 z-score | 4.99 z-score | 6.23 z-score | 5.81 z-score |
| CCGATTAACATCAGGGATTTACATGATGTTAATCGGGTCTTGATTCGCTTGACGCTGCTG | 2.19 z-score | 2.3 z-score | 1.4 z-score | 9.71 z-score | 3.34 z-score | 1.92 z-score |  |
| CCGATTAACATCAGAAAGTCCCATGATGTTAATCGGGTCTTGATTCGCTTGACGCTGCTG | 5.73 z-score | 7.09 z-score | 6.43 z-score | 6.06 z-score | 5.57 z-score | 4.63 z-score |  |
| CCGATTAACATCACGGGATTTCGTGATGTTAATCGGGTCTTGATTCGCTTGACGCTGCTG | 1.77 z-score | 1.88 z-score | 1.43 z-score | 3.68 z-score | 1.91 z-score | 2.12 z-score |  |
